The panel holds about 83,000 compounds, 20% with a hit somewhere; the sample as a whole holds those more often.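 Note: values are percent growth. 100 is the growth of untreated cells, values between 100 and 0 indicate rising inhibition; between -100 and 0 indicates cell death.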 A number with no mark means an inactive call. Calls of active or inactive are those of the source. The calls were made as follows: active = growth percent below 10; inactive = the rest.
Key:
Experiment in all cases: NCI-60 one-dose screen, 48 h (100 = growth as untreated, 0 = no growth, -100 = all killed)
Conditions in all cases: 10 µM unless noted
SR leukemia = test system: SR leukemia
RPMI-8226 leukemia = test system: RPMI-8226 leukemia
OVCAR-8 ovarian = test system: OVCAR-8 ovarian
OVCAR-5 ovarian = test system: OVCAR-5 ovarian
OVCAR-4 ovarian = test system: OVCAR-4 ovarian
SK-OV-3 ovarian = test system: SK-OV-3 ovarian
IGROV1 ovarian = test system: IGROV1 ovarian
OVCAR-3 ovarian = test system: OVCAR-3 ovarian
HS 578T breast = test system: HS 578T breast
NCI/ADR-RES ovarian = test system: NCI/ADR-RES ovarian
T-47D breast = test system: T-47D breast
BT-549 breast = test system: BT-549 breast
MDA-MB-435 melanoma = test system: MDA-MB-435 melanoma
SW-620 colon = test system: SW-620 colon
MCF7 breast = test system: MCF7 breast
HCT-116 colon = test system: HCT-116 colon
HCC-2998 colon = test system: HCC-2998 colon
KM12 colon = test system: KM12 colon

SMILES	growth (SR leukemia)	growth (RPMI-8226 leukemia)	growth (OVCAR-8 ovarian)	growth (OVCAR-5 ovarian)	growth (OVCAR-4 ovarian)	growth (SK-OV-3 ovarian)	growth (IGROV1 ovarian)	growth (OVCAR-3 ovarian)	growth (HS 578T breast)	growth (NCI/ADR-RES ovarian)	growth (T-47D breast)	growth (BT-549 breast)	growth (MDA-MB-435 melanoma)	growth (SW-620 colon)	growth (MCF7 breast)	growth (HCT-116 colon)	growth (HCC-2998 colon)	growth (KM12 colon)
COC(=O)[C@@H](CCCCNC(=O)[C@]12CCC(C)(C)C[C@@H]1C1=CC[C@@H]3[C@@]4(C)C/C(=C/c5ccco5)C(=O)C(C)(C)[C@@H]4CC[C@@]3(C)[C@]1(C)CC2)NC(=O)[C@]12CCC(C)(C)C[C@@H]1C1=CC[C@@H]3[C@@]4(C)C/C(=C/c5ccco5)C(=O)C(C)(C)[C@@H]4CC[C@@]3(C)[C@]1(C)CC2	87.9%	100%	104%	108%	127%	106%	107%	115%	104%	112%	94.7%	106%	93.9%	112%	104%	100%	103%	103%
C#CCOc1ccc2ncnc(Nc3ccc(NC(=O)C=C)cc3)c2c1	-23% (active)	-29.4% (active)	0.598% (active)	12.2%	35%	90.6%	-59% (active)	-22.3% (active)	14.9%	67%	4.07% (active)	-28.7% (active)	-18.9% (active)	-45.8% (active)	-10.4% (active)	-79.9% (active)	82.2%	8.91% (active)
COc1cc2c(c(OC)c1OC)CCC(c1cccc(NC(=O)c3ccc(Br)cc3)c1)O2 (centres undefined)	35%	56.8%	85.3%	93.3%	67.4%	75%	71%	90.8%	90.4%	84.1%	40.4%	87.5%	69.1%	91.5%	73.2%	71.9%	102%	91.1%
CCC(C)N(CCNc1cc(OC)cc2cccnc12)CC(C)C (centres undefined)	85.4%	70.3%	90.9%	99.6%	16.4%	95.1%	53.6%	65.2%	110%	83.5%	6.53% (active)	106%	109%	85.5%	12.6%	66.9%	96%	97.5%
CCOCCNC1=C(Cl)C(=O)c2ccccc2C1=O	89.3%	90.4%	106%	120%	107%	108%	112%	101%	91.9%	103%	90.8%	107%	104%	110%	69.1%	88.1%	112%	91.4%
COCCOc1cc2ncnc(N3CCN(c4cc(S(C)(=O)=O)c(C)cc4Cl)CC3)c2cc1OCCOC	77%	76%	83.2%	109%	103%	105%	98%	96.1%	90.6%	83.2%	69.6%	91.4%	105%	110%	91.9%	103%	100%	93.2%
Cc1ccc(C)n1-c1ccccc1-n1c(C)ccc1C	93.2%	148%	102%	118%	105%	109%	92.9%	120%	117%	116%	91.2%	104%	94.1%	139%	101%	104%	115%	117%
CCC1=C[C@@H]2C[C@]3(C(=O)OC)c4[nH]c5ccccc5c4CC[N@+](CC(=O)Nc4cc5c(cc4OC)N(C)[C@H]4[C@@](O)(C(=O)OC)[C@H](OC(C)=O)[C@]6(CC)C=CCN7CC[C@]54[C@@H]76)(C2)[C@H]13	99.4%	105%	102%	109%	104%	105%	104%	109%	99.4%	106%	105%	111%	105%	100%	103%	102%	110%	104%

From PubChem BioAssay (NCI)
